Assay outcomes from PubChem.
In the library only some 1.7% were active in any assay of this set; here they are far more common.
LANA-H2A inh = blockers of LANA interaction with H2A/H2B – biochemical, FP readout, HTS, primary screen | Protein LANA1 (Human herpesvirus 8 type P (isolate GK18)), Q9QR71 | cell-free LANA-H2A/H2B peptide, fluorescence polarization | inhibition, % (concentration not given with the values) | actives 0.6% (n = 320,000); in the data active = inhibition mostly above about 10%, no sharp cut-off; inactive = mostly below about 6.7%
Fh CTSL1 inh = Fasciola hepatica cathepsin L1 inhibitors, primary screen, counter-screen for PFM18AAP inhibitor project, biochemical, QFRET, fluorogenic peptide substrate. AID 1906, 2009. inhibition, % at 5.96 µM. actives 0.49% (n = 300,000). recombinant F. hepatica cathepsin L1, Z-Leu-Arg-MCA fluorescence;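 active = inhibition above the mean of all tested compounds plus 3 SD, set per screening campaign, cut at about 17% in these data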;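 also: 0% = plate median of test compound wells and 100% = 1 µM Z-Phe-Ala-diazomethylketone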
HDAC3 inhib = HDAC3 deacetylase inhibitors, primary screen, biochemical, fluorescence, cell-free homogeneous. actives 0.15% (n = 320,000). Histone deacetylase 3 (Homo sapiens), O15379. inhibition, % at 8.3 µM. recombinant HDAC3, fluorogenic peptide/trypsin coupled; in the data active = inhibition above about 26%, passing the limit was not always enough
m5-HT2A agonist = mouse Htr2a agonists via beta-arrestin recruitment, primary screen, cell-based, luminescence; CHO-K1 mHTR2A beta-arrestin complementation; percent of 30 µM serotonin response; activation, % at 7.6 µM; actives 0.66% (n = 360,000);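 active = activation above a run cutoff, the mean activation of all tested compounds plus 3 SD, cut at about 14% in these data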;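 also: 0% = plate median of compound wells and 100% = 30 µM serotonin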
Target sequence (P35363 whole entry, looked up): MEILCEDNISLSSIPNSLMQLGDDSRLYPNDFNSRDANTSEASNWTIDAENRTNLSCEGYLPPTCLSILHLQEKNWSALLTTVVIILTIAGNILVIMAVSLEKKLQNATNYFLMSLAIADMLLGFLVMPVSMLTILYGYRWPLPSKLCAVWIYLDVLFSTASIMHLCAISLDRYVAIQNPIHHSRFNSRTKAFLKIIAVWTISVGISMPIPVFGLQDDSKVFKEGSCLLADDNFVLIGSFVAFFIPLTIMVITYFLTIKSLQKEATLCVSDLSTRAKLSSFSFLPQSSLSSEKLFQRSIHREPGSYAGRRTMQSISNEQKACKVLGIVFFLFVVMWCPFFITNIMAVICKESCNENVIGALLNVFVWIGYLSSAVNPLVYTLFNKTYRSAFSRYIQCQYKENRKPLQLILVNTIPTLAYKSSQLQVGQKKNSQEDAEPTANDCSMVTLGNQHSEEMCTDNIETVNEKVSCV
* hit, by the source's call; ! = repeats disagree.

`C=CCN1C(=O)C2(OCCCO2)c2cc(C)ccc21` gave LANA-H2A inh -5.7, Fh CTSL1 inh -0.5, HDAC3 inhib -9.3 and m5-HT2A agonist -2.9.
Screening CC(=O)C1=C(C)OC2(O)c3ccccc3C(=O)C12O (configuration not stated) returned LANA-H2A inh -0.3, Fh CTSL1 inh 51.2*, HDAC3 inhib 0.6 and m5-HT2A agonist 0.4.
`N#Cc1ccc(C(=O)OCCCc2cc3ccccc3c(=O)o2)cc1` gave LANA-H2A inh -4.0, HDAC3 inhib 10.7 and m5-HT2A agonist 7.0.
Cc1cc(C)c(S(=O)(=O)Cc2ccccc2)c(OC(C)C)n1 was read as LANA-H2A inh 1.8, Fh CTSL1 inh -6.9, HDAC3 inhib 9.2 and m5-HT2A agonist -3.2.
N#Cc1ccc(OCC(O)CN2CCN(c3ncc(C(F)(F)F)cc3Cl)CC2)cc1 (configuration not stated) was read as LANA-H2A inh -2.3, Fh CTSL1 inh -3.2, HDAC3 inhib 15.9 and m5-HT2A agonist -3.5.
Screening COc1ccc2[nH]c(C)c(CCNC(=S)Nc3cccc(C)c3C)c2c1 returned LANA-H2A inh 1.2, Fh CTSL1 inh -0.2, HDAC3 inhib -0.2 and m5-HT2A agonist 0.0.
CC(=O)Nc1ccc(S(=O)(=O)N(C)CC(=O)NC2CCCCCCC2)cc1 was read as LANA-H2A inh -1.3, HDAC3 inhib -2.3 and m5-HT2A agonist 5.0.
O=C(N[C@@H](Cc1ccccc1)C(=O)N[C@@H](Cc1ccccc1)C(=O)O)OCc1ccccc1 was read as LANA-H2A inh 5.6, Fh CTSL1 inh -2.9, HDAC3 inhib -1.7 and m5-HT2A agonist -1.3.
`CSc1ccccc1NC(=O)Cn1ccsc1=N` gave LANA-H2A inh 10.7*, Fh CTSL1 inh -2.3, HDAC3 inhib -6.5 and m5-HT2A agonist 0.9.
Screening Cc1ccccc1S(=O)(=O)N1[C@@H](c2ccc(Br)cc2)C(C(=O)O)=CC[C@H]1c1ccc(Cl)cc1 returned m5-HT2A agonist 22.4*.
For CC(NC(=O)c1ccc(NC(=O)CC2SC(N3CCCC3)=NC2=O)cc1)c1ccc(S(N)(=O)=O)cc1 (configuration not stated) the results were LANA-H2A inh -1.4, Fh CTSL1 inh 0.5, HDAC3 inhib -2.3 and m5-HT2A agonist 9.0.
CCCC(=O)Oc1ccc(N(C(=O)CCC)S(=O)(=O)c2cccs2)cc1 was read as LANA-H2A inh -0.2, Fh CTSL1 inh -0.2, HDAC3 inhib 56.2* and m5-HT2A agonist -0.9.
CCCCC(=O)Nc1ccc(NC(=O)c2ccco2)cn1 was read as LANA-H2A inh 11.3*, Fh CTSL1 inh 2.6, HDAC3 inhib 2.4 and m5-HT2A agonist 1.6.
Screening Cc1cc(NC(=S)Nc2ccccc2)ccc1Br returned LANA-H2A inh 21.9*, Fh CTSL1 inh -2.9, HDAC3 inhib 7.2 and m5-HT2A agonist 0.5.
CN(C(=O)c1ccc2c(c1)OCO2)C1(C)CCS(=O)(=O)C1 (configuration not stated) was read as LANA-H2A inh 14.2*, Fh CTSL1 inh -2.5, HDAC3 inhib -8.3 and m5-HT2A agonist -3.9.
CCCNC(=O)N1C[C@H](O)COC[C@@H]2O[C@@H](CC(=O)NCCCN3CCOCC3)CC[C@H]21 was read as m5-HT2A agonist -2.5.
NC(=O)c1ccc(NC(=O)COC(=O)c2ccc(Cl)nc2)cc1 was read as LANA-H2A inh 12.0*, HDAC3 inhib 2.1 and m5-HT2A agonist 1.4.
`CCc1ccc(NC(=O)CCC(=O)Nc2nnc(C(F)(F)F)s2)cc1` gave LANA-H2A inh -0.3, Fh CTSL1 inh 0.9, HDAC3 inhib 2.7 and m5-HT2A agonist 0.7.
For CCc1cc(-c2nc(N)ncc2-c2ccc(Br)cc2)c(O)cc1OC the results were LANA-H2A inh 19.2*, Fh CTSL1 inh -2.9, HDAC3 inhib -1.1 and m5-HT2A agonist -5.5.
For CCCn1c(=N)c(C#N)cc2c(=O)n3ccccc3nc21 the results were LANA-H2A inh 13.1*, Fh CTSL1 inh 6.2, HDAC3 inhib -57.8 and m5-HT2A agonist -3.0.
`COc1ccc2cc3cc(C(=O)Nc4ccccc4N4CCN(C)CC4)oc3nc2c1` gave LANA-H2A inh -2.7, Fh CTSL1 inh 0.2, HDAC3 inhib 0.3 and m5-HT2A agonist 16.2*.
`C[N+]1(C)CCC(=C(c2ccccc2)c2ccccc2)CC1` gave LANA-H2A inh 15.3*, Fh CTSL1 inh 2.0, HDAC3 inhib -1.3 and m5-HT2A agonist -8.5.
`CC(C)c1ccc(O)c(NC(=O)c2cncc(Br)c2)c1` gave LANA-H2A inh -1.6, Fh CTSL1 inh 1.9, HDAC3 inhib 4.7 and m5-HT2A agonist 1.2.
Screening Nc1[nH]ncc1S(=O)(=O)c1ccccc1 returned LANA-H2A inh -0.7, Fh CTSL1 inh -0.8, HDAC3 inhib 1.2 and m5-HT2A agonist 2.3.
O=C(CC1C[C@H](C(=O)N2CCOCC2)[C@@]2(CCC3CCCC3)c3[nH]c4ccccc4c3CCN2C1=O)NCCc1ccccn1 (some centres not stated) was read as LANA-H2A inh 104.9*, HDAC3 inhib 3.8 and m5-HT2A agonist 0.2.
Screening COc1ccc(OC)c(Nc2nnc(C)c(=O)[nH]2)c1 returned LANA-H2A inh 4.3, Fh CTSL1 inh -4.3 and HDAC3 inhib inconclusive.
CN(CC(=O)Nc1ccccc1C(F)(F)F)CC(=O)N1CCCCCC1 was read as LANA-H2A inh 2.5, HDAC3 inhib -6.5 and m5-HT2A agonist 7.4.
For O=c1[nH]c(Nc2ccccc2)cc2ccccc12 the results were LANA-H2A inh 6.8, Fh CTSL1 inh 104.6*, HDAC3 inhib -2.0 and m5-HT2A agonist -4.4.
For CCOC(=O)c1c(C)oc(/N=C/c2ccccc2O)c1C#N the results were LANA-H2A inh 4.4, Fh CTSL1 inh 17.2*, HDAC3 inhib -0.1 and m5-HT2A agonist 4.6.
Screening CCCCNC(=O)C1c2cc(OC)c(OC)cc2C(=O)N(C)C1c1ccc(OC)cc1 (configuration not stated) returned LANA-H2A inh -2.9, Fh CTSL1 inh 0.3, HDAC3 inhib 3.7 and m5-HT2A agonist 2.0.
Screening O=C(COC(=O)/C=C/c1ccc(OC(F)F)cc1)Nc1cccc(S(=O)(=O)N2CCOCC2)c1 returned LANA-H2A inh -0.1, HDAC3 inhib 11.1 and m5-HT2A agonist -6.4.
